Screens from PubChem.
TRb-SRC2 inh: disrupts binding of human TR beta to SRC2. AID 1469. TRbeta-SRC2 peptide binding, fluorescence polarization; receptor liganded with 1 µM T3. actives 0.065% (n = 280,000). Potency, µM (top dose mostly 106 µM), for the others: top-dose activity change, negative = inhibition, hits mostly inhibitors; active = well fitted inhibition curve with a large enough effect; inconclusive = small, poorly fitted or top-dose-only effect, or effect the other way;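 also: potency is read from the fitted curve at half-maximal effect; plate controls were bound peptide for no effect and peptide without receptor for full effect; nearly all actives have a fitted effect of over 50% in size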
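Compounds were added to 0.6 uM TRb ligand-binding domain and 20 nM Texas Red-labeled SRC2 peptide in Tris buffer containing 1 uM T3, incubated 5 hr at ambient temperature, then read by fluorescence polarization.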
Menin-MLL FL inh: displaces fluorescein MLL peptide from human menin; FP activity change, % at 61.4 µM; 290,000 tested, under 10 active; Fluorescence polarization, fluorescein-MLL peptide displacement from menin; active = well fitted curve in the direction sought with a large enough effect in the polarisation, not every such curve was filed as active; inconclusive = small, poorly fitted or top-dose-only effect, or effect the other way, or a change in a side signal; inactive = no such curve, though single readings can be large or run the other way; the % refers to the polarisation; also: % of control where 0% means no effect
MLL CXXC-DNA inh: MLL CXXC-DNA interaction inhibition; Q03164; MLL-CXXC / FITC-HOXA9 DNA fluorescence polarization; Potency, µM (titrated, usually from 115 µM), inactives show at the top dose activity change, negative = inhibition, hits mostly inhibitors; actives 0.037% (n = 290,000); AID 2662; active = well fitted inhibition curve with a large enough effect in the polarisation, with a control signal flat, not every such curve was filed as active; inconclusive = small, poorly fitted or top-dose-only effect, or effect the other way, or a change in a side signal; inactive = no such curve, though single readings can be large or run the other way; the % refers to the polarisation; also: potency is read from the fitted curve at half-maximal effect
Target sequence (Q03164 whole entry, looked up): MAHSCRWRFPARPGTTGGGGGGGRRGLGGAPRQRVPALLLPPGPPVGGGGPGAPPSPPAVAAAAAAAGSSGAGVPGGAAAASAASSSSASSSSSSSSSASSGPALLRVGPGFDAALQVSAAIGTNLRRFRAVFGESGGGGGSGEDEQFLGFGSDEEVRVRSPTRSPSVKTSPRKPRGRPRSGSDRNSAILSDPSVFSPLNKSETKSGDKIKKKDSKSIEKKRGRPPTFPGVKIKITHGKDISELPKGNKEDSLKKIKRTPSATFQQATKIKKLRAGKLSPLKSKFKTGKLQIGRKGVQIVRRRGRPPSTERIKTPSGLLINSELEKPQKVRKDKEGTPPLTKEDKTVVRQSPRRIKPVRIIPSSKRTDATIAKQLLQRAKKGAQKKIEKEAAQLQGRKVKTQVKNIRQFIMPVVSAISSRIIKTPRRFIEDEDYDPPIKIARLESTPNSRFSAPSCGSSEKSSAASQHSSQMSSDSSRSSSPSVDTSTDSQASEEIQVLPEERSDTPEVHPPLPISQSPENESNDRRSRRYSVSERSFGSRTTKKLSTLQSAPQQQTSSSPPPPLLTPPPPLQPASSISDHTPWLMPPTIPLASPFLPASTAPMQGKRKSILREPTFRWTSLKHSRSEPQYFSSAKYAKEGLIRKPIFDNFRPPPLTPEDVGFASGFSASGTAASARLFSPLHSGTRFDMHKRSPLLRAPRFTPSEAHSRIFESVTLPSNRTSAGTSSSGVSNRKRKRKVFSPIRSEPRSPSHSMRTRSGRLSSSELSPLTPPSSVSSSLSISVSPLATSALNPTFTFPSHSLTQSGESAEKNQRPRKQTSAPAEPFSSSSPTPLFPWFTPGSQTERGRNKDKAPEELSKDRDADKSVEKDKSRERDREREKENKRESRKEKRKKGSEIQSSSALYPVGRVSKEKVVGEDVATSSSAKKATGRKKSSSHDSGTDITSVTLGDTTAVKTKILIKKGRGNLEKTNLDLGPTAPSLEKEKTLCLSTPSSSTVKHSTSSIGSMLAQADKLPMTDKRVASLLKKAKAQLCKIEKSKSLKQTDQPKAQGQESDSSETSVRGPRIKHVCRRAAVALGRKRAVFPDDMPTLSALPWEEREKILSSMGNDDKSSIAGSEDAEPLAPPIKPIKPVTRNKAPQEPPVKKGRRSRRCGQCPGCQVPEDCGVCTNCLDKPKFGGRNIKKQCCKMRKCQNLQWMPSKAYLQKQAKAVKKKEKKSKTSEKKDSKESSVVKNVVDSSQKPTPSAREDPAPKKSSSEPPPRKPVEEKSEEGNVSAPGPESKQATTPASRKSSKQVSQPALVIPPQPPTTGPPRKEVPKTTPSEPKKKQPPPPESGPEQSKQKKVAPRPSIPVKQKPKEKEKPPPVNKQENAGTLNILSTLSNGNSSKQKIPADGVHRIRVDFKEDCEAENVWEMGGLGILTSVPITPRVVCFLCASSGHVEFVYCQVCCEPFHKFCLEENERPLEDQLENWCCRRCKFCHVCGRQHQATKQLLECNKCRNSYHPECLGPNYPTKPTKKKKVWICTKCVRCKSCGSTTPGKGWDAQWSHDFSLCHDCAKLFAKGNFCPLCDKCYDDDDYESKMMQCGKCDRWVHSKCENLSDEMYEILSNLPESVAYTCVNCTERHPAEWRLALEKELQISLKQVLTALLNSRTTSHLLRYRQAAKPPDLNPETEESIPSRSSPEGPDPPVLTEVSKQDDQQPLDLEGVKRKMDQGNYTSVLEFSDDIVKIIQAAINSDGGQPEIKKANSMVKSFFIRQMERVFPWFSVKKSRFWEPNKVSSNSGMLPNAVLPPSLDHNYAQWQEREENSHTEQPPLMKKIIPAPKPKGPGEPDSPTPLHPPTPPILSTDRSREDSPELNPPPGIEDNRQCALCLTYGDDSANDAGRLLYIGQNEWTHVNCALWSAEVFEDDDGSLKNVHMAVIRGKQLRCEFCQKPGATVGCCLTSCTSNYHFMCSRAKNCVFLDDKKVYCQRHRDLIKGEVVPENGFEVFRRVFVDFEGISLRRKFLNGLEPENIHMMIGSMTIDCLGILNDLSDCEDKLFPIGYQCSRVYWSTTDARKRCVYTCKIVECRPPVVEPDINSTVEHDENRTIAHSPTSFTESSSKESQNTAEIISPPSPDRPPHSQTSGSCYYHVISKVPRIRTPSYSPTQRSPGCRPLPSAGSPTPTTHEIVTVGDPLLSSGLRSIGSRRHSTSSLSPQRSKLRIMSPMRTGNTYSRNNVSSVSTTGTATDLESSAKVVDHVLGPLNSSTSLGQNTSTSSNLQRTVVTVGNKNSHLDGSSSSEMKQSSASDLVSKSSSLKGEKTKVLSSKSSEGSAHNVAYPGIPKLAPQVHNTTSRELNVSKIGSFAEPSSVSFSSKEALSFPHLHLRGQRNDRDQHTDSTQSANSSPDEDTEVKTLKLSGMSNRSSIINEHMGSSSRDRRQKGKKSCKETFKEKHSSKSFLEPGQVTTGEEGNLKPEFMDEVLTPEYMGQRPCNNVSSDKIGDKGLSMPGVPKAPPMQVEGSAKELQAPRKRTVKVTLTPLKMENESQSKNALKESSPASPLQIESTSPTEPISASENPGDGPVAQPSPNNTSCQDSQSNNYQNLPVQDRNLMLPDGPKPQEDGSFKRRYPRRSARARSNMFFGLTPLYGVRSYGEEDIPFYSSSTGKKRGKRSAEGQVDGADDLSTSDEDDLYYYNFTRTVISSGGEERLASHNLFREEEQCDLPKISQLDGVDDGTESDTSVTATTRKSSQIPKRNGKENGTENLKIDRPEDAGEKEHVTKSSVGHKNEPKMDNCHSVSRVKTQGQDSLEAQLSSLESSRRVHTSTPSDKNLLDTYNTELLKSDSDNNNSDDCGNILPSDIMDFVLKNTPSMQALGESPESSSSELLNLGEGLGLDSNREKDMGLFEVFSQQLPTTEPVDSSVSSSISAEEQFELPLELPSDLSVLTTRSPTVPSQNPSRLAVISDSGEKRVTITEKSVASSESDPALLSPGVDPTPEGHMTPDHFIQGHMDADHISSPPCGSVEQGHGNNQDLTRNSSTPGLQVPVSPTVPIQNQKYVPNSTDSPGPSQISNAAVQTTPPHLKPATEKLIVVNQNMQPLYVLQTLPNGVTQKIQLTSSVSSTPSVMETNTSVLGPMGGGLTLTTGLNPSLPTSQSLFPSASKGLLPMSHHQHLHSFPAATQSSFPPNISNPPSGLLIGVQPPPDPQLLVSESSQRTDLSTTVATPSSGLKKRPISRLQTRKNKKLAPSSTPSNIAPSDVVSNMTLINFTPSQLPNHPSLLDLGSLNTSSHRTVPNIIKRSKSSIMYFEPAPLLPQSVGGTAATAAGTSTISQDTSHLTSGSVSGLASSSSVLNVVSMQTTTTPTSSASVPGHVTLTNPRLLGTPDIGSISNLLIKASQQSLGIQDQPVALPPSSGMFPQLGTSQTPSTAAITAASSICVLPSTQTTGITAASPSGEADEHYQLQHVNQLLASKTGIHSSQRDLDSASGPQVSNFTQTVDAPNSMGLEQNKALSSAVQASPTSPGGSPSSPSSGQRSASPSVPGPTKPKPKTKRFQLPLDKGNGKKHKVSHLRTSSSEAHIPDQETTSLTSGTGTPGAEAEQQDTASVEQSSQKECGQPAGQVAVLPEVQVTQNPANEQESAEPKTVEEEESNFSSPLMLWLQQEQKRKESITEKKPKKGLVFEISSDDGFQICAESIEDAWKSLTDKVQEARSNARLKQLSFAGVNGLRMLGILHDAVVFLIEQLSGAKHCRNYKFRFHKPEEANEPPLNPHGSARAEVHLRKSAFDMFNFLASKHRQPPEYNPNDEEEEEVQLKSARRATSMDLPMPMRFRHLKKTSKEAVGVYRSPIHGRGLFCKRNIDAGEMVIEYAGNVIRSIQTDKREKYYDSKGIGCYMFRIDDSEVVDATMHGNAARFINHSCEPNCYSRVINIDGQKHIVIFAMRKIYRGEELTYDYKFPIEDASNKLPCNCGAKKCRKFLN
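Fluorescence polarization: 7 uM MLL-CXXC (stock) preincubated 5 min with compounds, then 50 nM fluorescein-HOX-A9 DNA (stock) added; 30 min ambient. Buffer 50 mM Tris-HCl pH 7.5, 50 mM NaCl, 1 mM DTT, 0.05% BSA.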
GoLoco inh red: blocks human Gai1 binding to RGS12 GoLoco peptide, red readout. Gai1:RGS12 GoLoco peptide FP, rhodamine, 10 min. Potency, µM (series often up to 61.6 µM), inactives show at the highest dose activity, negative = inhibition, actives largely listed as inhibitors. actives 0.44% (n = 230,000). AID 880; active = well fitted inhibition curve with a large enough effect, not every such curve was filed as active; inactive = no such curve, though single readings can be large or run the other way; also: potency is read from the fitted curve at half-maximal effect; % is scaled to controls: 0 for no effect and ±100 for the full control effect; nearly all actives have a fitted effect of over 30% in size
Menin MLL FP TR: inhibitors of human menin-MLL interaction, mutant MLL peptide; actives 0.23% (n = 270,000); Potency, µM (series often up to 61.6 µM), without a hit: at the top dose FP activity change, negative = inhibition, actives largely listed as inhibitors; Menin + Texas Red MLL mutant peptide, fluorescence polarization; active = well fitted inhibition curve with a large enough effect in the polarisation, with a control signal flat, not every such curve was filed as active; inconclusive = small, poorly fitted or top-dose-only effect, or effect the other way, or a change in a side signal; inactive = no such curve, though single readings can be large or run the other way; the % refers to the polarisation; also: potency is read from the fitted curve at half-maximal effect; % of control where 0% means no effect
TexasRed fluor: alters Texas Red total fluorescence, flagging assay interference; Potency, µM (doses to about 106 µM), without a hit: top-dose fluorescence change, negative = quenching; TRb/SRC2 Texas Red total fluorescence interference; AID 1479; actives 0.29% (n = 280,000); active = well fitted curve in either direction with a large enough effect; inconclusive = small, poorly fitted or top-dose-only effect; also: potency is read from the fitted curve at half-maximal effect; % is scaled to controls: 0 for no effect and ±100 for the full control effect
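Flags fluorescent or light-absorbing compounds by total fluorescence, S + 2P, at 555 nm excitation and 632 nm emission. Mixture: 20 nM Texas Red SRC2 peptide, 0.6 uM human TRb LBD, 1 uM T3, 5% DMSO; compound exposure 5 h at ambient temperature.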
* marks the source's active call; other numbers are inactive results; ? = inconclusive; . = not tested or not shown; ! = repeats disagree; [ ] = dose if it differs, or a comment. Hits are enriched below; roughly 0.5% of the tested compounds scored in any of these assays.

SMILES	TRb-SRC2 inh	Menin-MLL FL inh	MLL CXXC-DNA inh	GoLoco inh red	Menin MLL FP TR	TexasRed fluor
CCN1C(c2ccccc2)=C(c2ccccc2)S/C1=C/C=C1\SC(=S)N(C)C1=O	?	?	3%	11%	?	18µM*[fluorescent]
C[C@@]12CCC(=O)C=C1CC[C@H]1C2[C@@H](O)C[C@]2(C)[C@@H]1CC[C@@]2(O)C(=O)CO (stereo partly drawn)	.	.	.	19%[14.2 µM]	.	.
Cc1c2cnn(CC(=O)NCc3ccc(F)cc3)c(=O)c2c(C)n1Cc1ccccc1F	-1%	.	.	.	.	0%
Cn1nc(C(=O)Nc2ccc(F)c(Cl)c2)c2c1-c1ccccc1S(=O)(=O)C2	-25%	.	.	.	.	0.0063µM*[quencher]
Cc1c2cccn2cc[n+]1C	1%	-5	4%	8.9µM*	0%	-3%
COc1cc(NCc2ccc3nc(N)nc(N)c3c2C)cc(OC)c1OC	-3%	0	12%	2%	25µM*!	-18%
Cc1cc(C)cc(-n2ccnc2SCC(=O)Nc2nnc(C)s2)c1	1%	.	.	.	.	0%
Cc1ccsc1C1NC(=O)c2c(sc3c2CCN(C)C3)N1 (stereo not drawn)	-11%	?	34%	67%	-20%	17%
Cc1cc(C)n2c(Nc3ccc(C(C)C)cc3)c(-c3ccsc3)nc2n1	5%	.	.	.	.	-2%
CCCC/C=C\CCCCCCCCCC=O	9%[201 µM]	.	.	.	.	3%[201 µM]
Cc1noc(C)c1-c1nccc(NCc2ccccc2)n1	.	1	.	7.1µM*	-4%	.
Cc1cccn2c(=O)c(/C=C(\C#N)C(=O)NC3CCS(=O)(=O)C3)c(N3CC(C)OC(C)C3)nc12 (stereo not drawn)	-3%	-8	0%	0%	.	1%
Cc1cccc(Nc2ncnc3onc(-c4ccc(F)cc4)c23)c1C	.	0	3%	.	-18%	.
O=C1CCCC/C=C/CCCCCCCCCO1	6%[201 µM]	.	.	.	.	0%[201 µM]
COc1ccc(-c2c(C)nn3c4c(cnc23)C(=O)CC(c2ccc(C)cc2)C4)cc1 (stereo not drawn)	-13%	.	.	.	.	14µM*[quencher]
Cc1cccc(N2CCN(S(=O)(=O)c3ccc4c(c3)CC(=O)N4C)CC2)c1C	-7%	3	19%	.	8%	22µM*[quencher]
COc1ccc(-c2csc(NC(=O)c3cc(-c4cccs4)nc4ccccc34)n2)c(OC)c1	6%	.	-11%	8%	.	1%
Cc1ccc(O)c(Nc2nc(-c3ccccc3)nc3ccccc23)c1	.	-2	16%	.	?	.
CN(C)CCNC(=O)C(=O)NCC(c1cccnc1)N1CCN(c2ccccc2)CC1 (stereo not drawn)	3%	.	.	.	.	-10%
CCc1nc(-c2cc(S(=O)(=O)N3CCN(c4ccc(F)cc4)CC3)ccc2OC)no1	7%	.	.	.	.	-1%
CCN(CC)c1ccc(C(=C2C=CC(=[N+](CC)Cc3cccc(S(=O)(=O)[O-])c3)C=C2)c2ccc(N(CC)Cc3cccc(S(=O)(=O)O)c3)cc2)cc1	11µM*	?	.	.	?	11µM*[fluorescent]
COc1ccccc1/C=N/Nc1cc(C)nc2ccc(C)cc12	.	0	-4%	.	-18%	.
Cc1ccc2c(=O)cc(C(=O)Nc3ccc(S(=O)(=O)Nc4onc(C)c4C)cc3)oc2c1	11%	-3	4%	.	?	?
O=c1n(Cc2ccccc2)nc2n1-c1ccccc1OC2	-3%	.	.	.	.	10µM*[quencher]
CCCC1OC23CCCCC2C(C#N)(C(=N)O3)C1(C#N)C#N (stereo not drawn)	-21%	-26	-24%	28µM*	-7%	9%
SMILES	TRb-SRC2 inh	Menin-MLL FL inh	MLL CXXC-DNA inh	GoLoco inh red	Menin MLL FP TR	TexasRed fluor
Cc1ccccc1OCc1ccc(-c2nc(C#N)c(N3CCC(C(N)=O)CC3)o2)o1	4%	.	.	.	.	-21%
CCCCc1ccc(NC(=O)c2cc3c(=O)n4ccccc4nc3s2)cc1	0%	.	.	.	.	5%
COc1ccc(NC(=O)c2ccco2)cc1NC(=O)c1ccc(OC(C)C)cc1	-12%	.	.	.	.	0.35µM*[quencher]
COc1ccc(/C=N/N=C2/NC(=O)CC(C(=O)O)S2)cc1 (stereo not drawn)	0%[53 µM]	1	-5%	9%	5%	-1%[53 µM]
CCN1C=C(Cc2ccc(OC)cc2)C2=C(C1)C(c1ccc(OC)cc1)C(C#N)=C(N)O2 (stereo not drawn)	?	?	0%	76%	?	50µM*[fluorescent]
O=C(Nc1ccc2c(c1)CCC2)c1cc(S(=O)(=O)N2CCN(c3ccccc3)CC2)ccc1Cl	21%	?	21%	170%	.	45µM*[fluorescent]
Cc1ccccc1NC(=O)c1cnc2sc(N3CCCC3)nn2c1=O	2%	.	.	.	.	2%
CC(C)(C)c1n[nH]c(=O)n(N)c1=O	-4%[201 µM]	.	.	.	.	2%[201 µM]
Brc1ccc(Oc2ccc(Br)cc2)cc1	1%[201 µM]	.	.	.	.	-3%[201 µM]
NC(=O)c1ccsc1N	-4%[53 µM]	?	-3%	20µM*	0%	0%[53 µM]
COc1cccc(-n2cc(C(=O)OCc3ccc(F)c(F)c3)c3ccccc3c2=O)c1	0%	.	.	.	.	6%
Cc1ccc(-c2nn(-c3ccc(F)cc3F)c3c2cnc2ccc(F)cc23)cc1	3%	.	.	.	.	1%
CCOc1cccc(C(=O)NC(=S)Nc2ccc(N3CCN(CC)CC3)cc2)c1	5%	-8	-2%	12%	7.1µM*	-1%
Cc1ccc(CN2CCN(C3CCN(C(=O)Nc4ccc(C)cc4Cl)CC3)C(=O)C2=O)cc1	1%	.	.	.	.	-26%
Cc1ccc(C)c(N2CCN(S(=O)(=O)c3ccc4c(c3)CC(C)N4C(=O)C3CC3)CC2)c1 (stereo not drawn)	.	-1	4%	.	13%	.
CCCCn1cnc2cc(NCc3ccccc3Cl)ccc21	-23%[53 µM]	.	.	.	.	0.063µM*[quencher]
O=C(Nc1ccc(N2CCOCC2)cc1)Nc1ccc2nc(-c3ccco3)c(-c3ccco3)nc2c1	-3%	0	0%	-10%	?	-5%
NC(=S)COc1ccccc1	-22%	-1	-5%	22µM*	.	14%
CN(C(=O)CSc1nc2ccccc2n1CC(=O)NCc1ccc(F)cc1)c1ccc(F)cc1	-2%	.	.	.	.	-1%
O=C(O)[C@H]1O[C@@H](Oc2ccc3ccc(=O)oc3c2)[C@H](O)[C@@H](O)[C@@H]1O	-2%	2	.	.	-29%	-2%
NCC(=O)N[C@@H](CCCN=C(N)N)C(=O)NCC(=O)N[C@@H](CCC(=O)O)C(=O)N[C@@H](CO)C(=O)O	-3%	4	.	.	10%	2%
O=[N+]([O-])c1ccc(N2CCN(C(=S)c3cccc([N+](=O)[O-])c3)CC2)cc1	4%	1	1%	13µM*	.	0%
CCN(CC)c1ccc(NC2=C(Cl)C(=O)c3ccccc3C2=O)cc1	28µM*	.	7%	7.9µM*	?	-30%
Cc1cc2ccccc2n1CCNC(=O)c1ccc(Br)o1	-2%	?	-4%	22µM*	?	13%
Cc1ccc2onc(CC(=O)N3CCN(c4cccc(Cl)c4)CC3)c2c1	-27%	.	.	.	.	25µM*[quencher]
Cc1ccccc1/C=C/c1cc[n+](C)cc1	-7%	0	-2%	22µM*	-6%	0%
CO[Si](CCCOCC1CO1)(OC)OC (stereo not drawn)	0%[201 µM]	.	.	.	.	-1%[201 µM]
